Compounds with a hit are over-represented: about 2.4% of the library has one in this group of screens.
D2 antagonist = antagonizes the human D2 dopamine receptor; HEK293 TREx D2 cells, calcium flux, dopamine EC80; inhibition, % at 10 µM; 2% of 340,000 active; AID 485344; in the data active = inhibition above about 30%; inactive = below that, where a call was filed; note: 0% is about no effect
Target sequence (P14416 whole entry, looked up): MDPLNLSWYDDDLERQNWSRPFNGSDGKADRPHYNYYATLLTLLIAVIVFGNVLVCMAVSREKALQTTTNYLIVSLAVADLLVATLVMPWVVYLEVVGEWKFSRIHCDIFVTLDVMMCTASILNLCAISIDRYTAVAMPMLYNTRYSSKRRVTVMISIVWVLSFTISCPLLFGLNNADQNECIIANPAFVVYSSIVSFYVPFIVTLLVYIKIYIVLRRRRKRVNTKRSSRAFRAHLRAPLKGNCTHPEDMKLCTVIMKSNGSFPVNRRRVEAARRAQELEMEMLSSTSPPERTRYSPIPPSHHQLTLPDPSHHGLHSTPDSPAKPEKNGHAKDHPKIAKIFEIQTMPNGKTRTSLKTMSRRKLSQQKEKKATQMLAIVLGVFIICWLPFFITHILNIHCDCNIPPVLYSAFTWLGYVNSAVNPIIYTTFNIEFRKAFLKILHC
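Measurement of antagonist activity uses fluorescent calcium dye in inducible HEK293 T-REx D2 cells: 10 s baseline, compound addition with 180 s read, EC80 dopamine addition with a further 180 s read.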
D2 PAM-1 = positive allosteric modulators of human D2 dopamine receptor; P14416; DiscoveRx D2 beta-arrestin cells, luminescence, 90 min; 100% = 57 uM dopamine signal; potentiation, % (concentration not given with the values); 0.23% of 360,000 active; AID 624464; in the data active = potentiation above about 50%; inconclusive = mostly about 30% to 49%
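D2 cells co-treated with compound plus 50 nM dopamine (EC20) for 90 min at 37 deg C to detect potentiation. Beta-arrestin recruitment was read as enzyme-fragment luminescence after 1 h at ambient temperature. Full response was set by 57 uM dopamine.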
D2 ag-1 = human D2 receptor agonism in beta-arrestin assay | DiscoveRx PathHunter D2 beta-arrestin, luminescence, 90 min; 100% = 57 uM dopamine signal | P14416 | 0.084% of 360,000 active | activation, % (no concentration beside the values); in the data active = activation above about 40%; inconclusive = between about 15% and that limit
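DiscoveRx PathHunter D2 beta-arrestin cells (2,100/well) attached overnight, then compound-stimulated 90 min at 37 C in HBSS/10 mM HEPES/0.1% Tween-20 buffer; beta-galactosidase complementation read by luminescence after 1 h at ambient temperature. Dopamine 57 uM final (EC100) as control.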
D2 ag-2 = activates the human D2 dopamine receptor. activation, % at 2 µM. P14416. HEK293 T-REx D2 cells, calcium flux agonist mode. 0.53% of 340,000 active;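 active = activation over 3 SD above normal in the single-dose calcium agonist read, cut at about 30% in these data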; note: 0% is about no effect
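Tetracycline-induced HEK293 Trex cells with D2 receptor force-coupled to calcium signaling, plated overnight at 30 C and loaded with no-wash calcium dye. Calcium flux read kinetically for 180 s after compound addition; responses flag agonists.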
D2 PAM-2 = D2 dopamine receptor (human) potentiation; P14416; HEK293 T-REx D2, calcium flux, EC20 dopamine potentiation; 0.34% of 340,000 active; potentiation, % at 10 µM;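 active = potentiation over 3 SD above the plate norm, cut at about 30% in these data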; note: 0% is about no effect
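Calcium flux readout, no-wash dye, 1 read/s. Inducible HEK293 Trex D2 line, overnight 30 C. Compound alone 180 s (agonist flags), then EC20 dopamine, another 180 s to score potentiation.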
Starred values were filed as active, the others as inactive.

For COC(=O)c1ccc(/C=N\NC(=O)CC(=O)NCCc2ccccc2)cc1 the results were D2 antagonist -13.5, D2 PAM-1 -3.5, D2 ag-1 -3.0, D2 ag-2 0.1 and D2 PAM-2 -7.7.
Screening COc1ccc(N2C(=O)C(CC(=O)Nc3ccccc3)N(Cc3ccc4c(c3)OCO4)C2=O)cc1 (stereo not given) returned D2 antagonist 43.0*, D2 PAM-1 -11.7, D2 ag-1 3.5, D2 ag-2 0.4 and D2 PAM-2 13.4.
Screening CCOC(=O)C1=NN(c2ccccc2)C(=O)/C1=C\c1ccc(N(C)C)cc1 returned D2 antagonist 31.7*, D2 PAM-1 -11.3, D2 ag-1 -2.9, D2 ag-2 0.5 and D2 PAM-2 -7.7.
`COc1ccc(-c2ccc(SCc3cccnc3)nn2)cc1OC` gave D2 PAM-1 53.6* and D2 ag-1 1.0.
Screening O=C(c1cccc2ccccc12)C1CCCN(C(=O)CCc2cnccn2)C1 (stereo not given) returned D2 antagonist 0.3, D2 PAM-1 -4.2, D2 ag-1 3.0, D2 ag-2 0.8 and D2 PAM-2 0.3.
`CCN1CCN(Cc2cccc(Oc3ccc(Cl)cc3)c2)CC1` gave D2 antagonist 13.9, D2 PAM-1 -28.7, D2 ag-1 -1.9, D2 ag-2 0.5 and D2 PAM-2 4.8.
Screening COc1ccc(Cl)cc1S(=O)(=O)n1cnc2ccccc21 returned D2 antagonist 79.0*, D2 PAM-1 12.5, D2 ag-1 -4.2, D2 ag-2 -0.5 and D2 PAM-2 12.1.
Screening Oc1ccccc1N1CCN(c2ncnc3scc(-c4ccccc4)c23)CC1 returned D2 antagonist -1.2, D2 PAM-1 9.8, D2 ag-1 5.0, D2 ag-2 9.1 and D2 PAM-2 33.1*.
`O=C1N=c2ccccc2=C1c1sc(=S)n(CC2CCCO2)c1O` (stereo not given) gave D2 antagonist 2.2, D2 PAM-1 107.6*, D2 ag-1 13.3, D2 ag-2 -2.2 and D2 PAM-2 4.4.
Screening Cc1c(C(=O)N(C)Cc2ccccc2)sc2nc(-c3ccc(F)cc3)cn12 returned D2 ag-2 -0.1.
COC(=O)c1cc(S(=O)(=O)N2CCC(c3ccccc3)C2)c[nH]1 (stereo not given) was read as D2 antagonist 12.5, D2 PAM-1 -6.9, D2 ag-1 1.0, D2 ag-2 0.3 and D2 PAM-2 -25.0.
`CCN(CC)S(=O)(=O)c1cccc(NC(=O)COC(=O)c2cc(=O)c3ccccc3o2)c1` gave D2 antagonist -4.7, D2 PAM-1 -13.7, D2 ag-1 -1.1, D2 ag-2 1.0 and D2 PAM-2 30.7*.
For COc1ccc(S(N)(=O)=O)cc1-c1nnc2c3ccccc3c(C)nn12 the results were D2 antagonist 30.1*, D2 PAM-1 -0.1, D2 ag-1 0.6, D2 ag-2 0.0 and D2 PAM-2 -3.4.
NNC(=O)CN1C(CN2CCOCC2)=Nc2ccc(Br)cc2C1c1ccccc1 (stereo not given) was read as D2 antagonist 83.0*, D2 PAM-1 -13.0, D2 ag-1 -0.1, D2 ag-2 1.2 and D2 PAM-2 -24.5.
For CCOc1ccccc1-c1nc(CN2CCCN(C(=O)c3ccco3)CC2)c(C)o1 the results were D2 antagonist 32.8*, D2 PAM-1 -51.3, D2 ag-1 -6.4, D2 ag-2 -1.1 and D2 PAM-2 -24.1.
`CCOC(=O)c1c(NC(=O)c2ccc(S(=O)(=O)N3CCC(C)CC3)cc2)sc2c1CCN(CC)C2` gave D2 ag-2 0.1 and D2 PAM-2 -10.5.
CCOC(=O)C1CCCN(Cc2nc(Cc3cccc(F)c3)no2)C1 (stereo not given) was read as D2 antagonist -23.1, D2 PAM-1 -12.9, D2 ag-1 -1.7, D2 ag-2 1.8 and D2 PAM-2 -4.3.
COc1ccc(/C=C/C(=O)C2CC2)cc1COc1c(C)cccc1C was read as D2 antagonist 10.4, D2 PAM-1 0.5, D2 ag-1 4.2 and D2 ag-2 0.9.
Screening CNc1nc(C)nc(-n2nc(C)cc2C)n1 returned D2 antagonist 35.3*, D2 PAM-1 -3.4, D2 ag-1 -4.6, D2 ag-2 0.0 and D2 PAM-2 -4.4.
`Cc1ccccc1NC(=O)NC1CCS(=O)(=O)C1` (stereo not given) gave D2 antagonist -7.4, D2 PAM-1 3.9, D2 ag-1 -0.8, D2 ag-2 0.1 and D2 PAM-2 2.4.
For Cc1ccc(-c2nn(-c3ccc(F)cc3)c3c2cnc2cc(F)c(F)cc23)cc1 the results were D2 ag-2 -1.0 and D2 PAM-2 3.1.
For COc1ccc(N2CCN(c3nc(Cl)nc(Nc4ccc(F)cc4)n3)CC2)cc1 the results were D2 antagonist 3.7, D2 PAM-1 -0.6, D2 ag-1 0.4, D2 ag-2 3.8 and D2 PAM-2 1.4.
`O=C(NCCc1ccc(Cl)cc1)C1COc2ccccc2O1` (stereo not given) gave D2 antagonist -4.1, D2 PAM-1 4.8, D2 ag-1 -1.8, D2 ag-2 0.0 and D2 PAM-2 3.8.
For CNC(=O)c1sccc1-n1cccc1 the results were D2 antagonist -8.9, D2 PAM-1 -18.7, D2 ag-1 -1.0, D2 ag-2 -0.1 and D2 PAM-2 -0.1.
`CCN(CC)S(=O)(=O)c1cccc(NC(=O)COC(=O)c2ccc(Br)o2)c1` gave D2 antagonist 2.9, D2 PAM-1 -12.6, D2 ag-1 0.7, D2 ag-2 -0.3 and D2 PAM-2 21.2.
`Cc1ccc(N2CCN(CCc3nc4cc(NS(C)(=O)=O)ccc4n3C)CC2)cc1` gave D2 antagonist 11.3, D2 PAM-1 -36.0, D2 ag-1 0.4, D2 ag-2 0.2 and D2 PAM-2 -39.0.
For Cc1cc2cc(CN(Cc3ccc4c(c3)OCO4)Cc3nnnn3C3CCCC3)c(=O)[nH]c2cc1C the results were D2 antagonist -15.0, D2 PAM-1 -7.1, D2 ag-1 -2.1, D2 ag-2 0.1 and D2 PAM-2 -3.3.
For COc1cc(F)ccc1-c1cc(C(=O)NCc2ccc(C(F)(F)F)cc2)[nH]n1 the results were D2 PAM-1 -12.5 and D2 ag-1 0.8.
For CCN(CC)c1ccc(/C=C/C(=O)C2C(=O)C=C(C)OC2=O)cc1 (stereo not given) the results were D2 antagonist 50.3*, D2 PAM-1 -0.9, D2 ag-1 -1.3 and D2 ag-2 82.8*.
For COc1ccc(OC)c(NCc2nnc(-c3ccccc3)o2)c1 the results were D2 antagonist -22.3, D2 PAM-1 -3.1, D2 ag-1 -1.0, D2 ag-2 0.5 and D2 PAM-2 0.3.

From PubChem
